# Screening results (PubChem)
# Wnt bcat act – activates Wnt/beta-catenin signaling in a reporter cell assay; activation, % at 9.35 µM; actives 1.2% (n = 300,000); activator, plate reader; AID 743398; in the data active = activation above about 30%, passing the limit was not always enough; inconclusive = no clear call, values can overlap the other calls;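 also: 0% = neutral control wells and 100% = positive control wells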
# DAX1 StAR inh – inhibitors of DAX1 repression of SF-1 activated StAR promoter | actives 1.1% (n = 370,000) | inhibition, % at 6.8 µM | HEK293T StAR-luciferase reporter, SF-1/DAX-1 repression relief | AID 652010;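 active = inhibition above the mean over all tested compounds plus 3 SD, cut at about 3.6% in these data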;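 also: 0% = DAX-1 cells with DMSO and 100% = cells lacking DAX-1 with DMSO; higher inhibition means more luminescence from relief of DAX-1 repression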
# hgDAF12 agonist – agonists of H. glycines DAF-12 nuclear receptor; HEK293 GAL4-hgDAF12 UAS-luciferase reporter, agonist luminescence; normalized to butyrate control; activation, % at 6.8 µM; actives 1.8% (n = 370,000);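 active = activation above a cutoff set at the mean of all screened compounds plus 3 SD, cut at about 10% in these data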;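 also: 0% = DMSO wells and 100% = sodium butyrate wells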
# hcDAF12 agonist – H. contortus DAF-12 activation, primary screen; HEK293 hcDAF-12 lit1-tk-luc reporter, luminescence; 0% DMSO, 100% Δ7-dafachronic acid; activation, % at 6.8 µM; actives 1.4% (n = 370,000); AID 652067;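 active = activation above the mean of all tested compounds plus 3 SD, cut at about 5.5% in these data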;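 also: 100% = response to 3 µM Δ7-dafachronic acid high control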
# esBAF inh – inhibitors of esBAF chromatin remodeling in mouse ES cells. Bmi1-luciferase knock-in reporter, 24 h; 100% = twice the neutral-well signal. reporter increase, % at 12.5 µM. actives 2% (n = 350,000). AID 602393; in the data active = activation above about 40%; inconclusive = no clear call, values can overlap the other calls;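 also: 0% = median of the plate's neutral control wells and 100% = double that signal; a rise in the Bmi1 reporter signal indicates esBAF inhibition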
# ssDAF12 agonist – activates DAF-12 receptor from parasite S. stercoralis | AID 652126 | HEK293 ssDAF-12/GRIP1 lit1-tk-luc reporter, luminescence; % of 3 µM dafachronic acid response | activation, % at 6.8 µM | actives 1% (n = 370,000);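 active = activation above the mean over all tested compounds plus 3 SD, cut at about 0.9% in these data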;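 also: 0% = DMSO-only wells and 100% = 3 µM delta7-dafachronic acid wells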
# Starred values were filed as active, the others as inactive; ? = inconclusive; . = no result given. Hits are enriched below; roughly 4.2% of the tested compounds scored in any of these assays.
SMILES,Wnt bcat act,DAX1 StAR inh,hgDAF12 agonist,hcDAF12 agonist,esBAF inh,ssDAF12 agonist
O=C(Nc1nc(COc2ccccc2)cs1)C1CCC1,46.3*,-0.4,0.6,1.7,63.7*,-0.7
O=C(NC1CC1)c1ccc2c(Cl)c3c(nc2c1)CCCC3,22.0,0.0,10.8*,-0.5,47.1*,-2.0
CCCNC(=O)c1oc2ccc3c(c2c1C)C(O)CC(C)(C)O3 (stereo unspecified),0.3,-0.1,-3.0,-1.1,16.5,-0.8
Cc1cc(F)ccc1NC(=O)CCc1c(C)nn(-c2ccc(N3CCCCC3)nn2)c1C,-2.0,-0.4,-4.5,-4.1,-40.4,-1.8
CCOc1ccc(C(=O)NC2CCCCCCC2)cc1,41.7*,2.9,12.4*,6.1*,.,0.8
COc1ccc(-c2nnsc2N2C(=O)c3ccccc3C2=O)cc1,3.8,0.1,0.0,-1.7,1.8,-1.1
CCCC#Cc1ccc2c(c1)O[C@@H](CN(C)Cc1cccnc1)[C@H](C)CN([C@@H](C)CO)S2(=O)=O,.,.,.,.,3.7,.
CC(=O)Nc1ccc(/C(C)=N/NC(=O)c2ccc(F)cc2)cc1,2.5,-0.1,5.4,-0.9,.,-1.1
C/C(=N\Nc1ccc(C(=O)O)cc1)c1ccc2c(c1)Nc1ccccc1S2,19.6,-0.1,-0.1,-0.4,51.7*,-2.0
CCCNC(=O)Nc1ccc2c(c1)OC[C@H](C)N(C(C)=O)C[C@@H](C)[C@@H](OC)CN(C)C2=O,.,.,.,.,-1.3,.
CCOc1ccc(C(=O)COC(=O)c2cccc(-n3cnnn3)c2)cc1,15.5,-0.5,0.4,-1.1,73.7*,-1.1
COc1ccc(-c2nnc(N(C)C(=O)C3CCCO3)s2)cc1 (stereo unspecified),.,0.7,13.1*,2.5,8.7,-0.2
O=C(NC(=S)NCCc1ccccc1)c1ccccc1,6.6,.,.,.,66.8*,.
CC(C)(C)c1ccc(/C=N/N2CCN(c3ccccn3)CC2)cc1,0.9,1.1,0.8,-1.3,.,-2.1
O=C(CSCc1ccccc1Cl)Nc1ccc2c(c1)OCCO2,-4.5,3.3,11.1*,3.1,-23.9,-1.0
C[C@H](CO)N1C[C@H](C)[C@@H](CN(C)C(=O)Nc2ccccc2)OCCCC[C@H](C)Oc2ccc(NS(C)(=O)=O)cc2C1=O,.,.,.,.,-1.6,.
COc1cccc(-n2c(C)cc(/C=C3\C(=N)N4N=C(CC(=O)N5CCOCC5)SC4=NC3=O)c2C)c1,-0.7,0.7,-0.8,-2.3,0.0,-1.1
COc1ccccc1Nc1nc(N)nc(CSC(=S)N2CCCCC2)n1,34.5*,0.4,0.2,0.7,.,-0.5
CC(Cc1ccco1)NC(=O)c1cccc(S(=O)(=O)N(C)C)c1 (stereo unspecified),13.4,1.1,12.3*,4.3,32.4,-0.1
C#CCNC[C@@H]1CSCCS(=O)(=O)N1,-1.0,0.7,-0.9,-1.4,.,0.9*
CC(C)CCN1C(Nc2ccccc2)=NC[C@@H]1CC(C)C,-1.4,-0.5,0.7,6.3*,-9.9,-0.4
CC(C)(C)C(=O)Nc1ccc(C(=O)COC(=O)C2CC2)cc1,0.6,2.2,1.3,3.8,59.8*,0.1
CS(=O)(=O)N1N=C(c2ccc(Br)cc2)CC1c1ccc2c(c1)OCO2 (stereo unspecified),.,.,.,.,53.9*,.
Cc1noc(C)c1S(=O)(=O)Nc1ccc2c(c1)C(=O)N([C@@H](C)CO)C[C@@H](C)[C@@H](CN(C)CC1CCCCC1)O2,.,.,.,.,1.9,.
C/C(CC(=O)Nc1ccc([N+](=O)[O-])cc1)=N\NC(=O)c1ccccc1O,-0.5,0.2,2.3,1.9,44.7*,-1.2
SMILES,Wnt bcat act,DAX1 StAR inh,hgDAF12 agonist,hcDAF12 agonist,esBAF inh,ssDAF12 agonist
O=C(COc1ccccc1Cl)c1ccc[nH]1,24.9,-0.1,10.4,-0.5,.,-1.1
COc1ccc(-c2ccc3oc(-c4ccsc4)cc(=O)c3c2)cc1F,6.9,0.0,-1.1,0.5,45.1*,-1.2
CN(C)/N=C/c1ccc(OS(=O)(=O)c2ccccc2)cc1,6.3,1.9,11.0*,1.6,.,-1.1
CC(=O)c1cnc2sccn2c1=O,1.0,-0.5,2.6,-1.0,-2.6,-1.5
O=C(C=Cc1ccccc1)c1cccs1,8.0,-2.2,-0.5,-1.7,.,-1.3
COc1cccc(NC(=O)N(C)C[C@H]2Oc3cc(/C=C/c4ccccc4)ccc3S(=O)(=O)N([C@@H](C)CO)C[C@H]2C)c1,.,.,.,.,-12.7,.
CCC(=O)N1[C@H](CO)[C@@H](c2ccccc2)[C@@H]1CN(C(C)C)S(C)(=O)=O,.,.,.,.,-1.9,.
c1ccc2c(-n3cccn3)cccc2c1,.,0.3,3.0,0.7,71.2*,-1.6
COc1ccc(OCc2cc(C(=O)NC3CCc4ccccc43)no2)c(Cl)c1 (stereo unspecified),-2.3,0.2,-1.9,3.1,.,-0.7
c1ccc(-c2cc(N3CCCCC3)ncn2)cc1,-1.0,1.1,8.2,0.6,44.4*,-0.2
CC(=O)Nc1ccc(NC(=O)CCn2nnc3ccccc32)cc1,-1.1,0.5,0.9,3.8,-4.4,1.3*
CC(OC(=O)/C(C#N)=C/c1ccc(N(C)C)cc1)C(=O)N(C)c1ccccc1 (stereo unspecified),1.4,-2.5,2.1,-0.8,16.6,-1.1
COc1ccccc1N/N=C(\C#N)C(=N)N1CCOCC1,2.0,0.9,-2.2,-0.8,.,-0.9
CCC(=O)N(C)C[C@@H]1Oc2cc(C#CCOC)ccc2S(=O)(=O)N([C@H](C)CO)C[C@@H]1C,.,.,.,.,-1.9,.
CCC(C)Sc1nnc(NC(=O)c2ccco2)s1 (stereo unspecified),24.4,-0.3,4.8,2.4,50.4*,-0.5
COc1ccc(NC(=O)N(C)C[C@H]2Oc3ccc(NS(=O)(=O)c4ccc(Cl)cc4)cc3CC(=O)N([C@H](C)CO)C[C@@H]2C)cc1,.,.,.,.,-2.4,.
Cc1ccc(NC(=O)CC2SC(=O)N(c3ccccc3)C2=O)cc1 (stereo unspecified),32.5*,1.4,2.9,0.6,.,-0.1
CN1C(=O)c2ccccc2C(C(=O)O)C1c1cn(C)c2ccccc12 (stereo unspecified),-3.0,0.1,0.1,5.9*,-1.6,-0.7
CC(=O)N(C)C[C@@H]1Oc2ncc(-c3ccccc3C)cc2C(=O)N([C@H](C)CO)C[C@@H]1C,.,.,.,.,3.5,.
C[C@H]1CN([C@@H](C)CO)C(=O)c2cc(NS(=O)(=O)c3cn(C)cn3)ccc2O[C@@H]1CN(C)Cc1ccc(-c2ccccc2)cc1,.,.,.,.,-8.5,.
COc1cccc(COC(=O)Nc2ccccc2)c1OC,4.3,3.2,11.9*,2.1,.,-0.3
O=C(Nc1ccc(F)c(F)c1)c1oc2ccccc2c1NC(=O)C1CCCO1 (stereo unspecified),4.5,-0.7,-1.0,-0.8,32.3,-1.7
CCOc1ncccc1C(=O)Nc1cc2c(cc1Br)OCCO2,8.0,0.6,7.2,0.7,55.3*,-0.8
CCOc1ccc(N=CC2=C(O)CC(C)(C)CC2=O)cc1,-2.4,-0.2,-0.3,-1.3,47.6*,-0.4
